What is called AC50 is the concentration giving half of the maximal activity seen.

Records with an inconclusive call do not appear. Active and inactive are the calls of the source. Rule for the calls, unless noted: active = hit-call score of the fitted dose curve at least 0.9, where 1 is the maximum; inactive = score below 0.9.

Read-out in experiment [1]: E-selectin (Homo sapiens) (UniProt P16581)
As to the kind of experiment: BSK_SAg_Eselectin: BioMAP Diversity Plus: SAg Assay for Eselectin Biomarker Activity (AID 2283091). The conditions noted are these: primary human HUVEC with PBMC; actives raise or lower the signal. In a few lines:
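Human umbilical vein endothelial cells co-cultured with peripheral blood mononuclear cells, SAg system. E-selectin is measured by ELISA 24 h after dosing and fitted bidirectionally against DMSO. Cytotoxicity is checked by SRB staining of parallel cultures.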

Read-out in experiment [2]: Monokine induced gamma interferon (MIG), CXCL9 (gene 4283)
As to the kind of experiment: BSK_SAg_MIG: BioMAP Diversity Plus: SAg Assay for Monokine induced gamma interferon (MIG) Biomarker Activity (AID 2283092). The settings on record: primary human HUVEC with PBMC; actives raise or lower the signal. In a few lines: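 Endothelial cells and PBMC were co-cultured, exposed to test chemicals, and sampled 24 h later. MIG was measured by ELISA, and responses were fitted in both directions relative to DMSO.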

Experiment [3] can be described thus: BSK_SAg_PBMCCytotoxicity: PBMC Cytotoxicity Assessment in the BioMAP Diversity Plus: SAg Assay (AID 2283093).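 For AC50: PBMC superantigen activated with SEB plus TSST-1 one hour after compound addition.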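 Note: PBMC viability measured as Alamar Blue reduction fluorescence at 546/580 nm; fitted both ways against DMSO so a hit may be loss or gain of signal.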 The settings on record: primary human HUVEC with PBMC. In a few lines: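 Alamar Blue reduction (6 h, ex/em 546/580 nm) read after 90 h culture of PBMC pre-dosed 1 h then stimulated with SEB plus TSST-1, 20 ng/mL each. Gain or loss of signal fitted relative to DMSO.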

Read-out in experiment [4]: Interleukin-8 (IL8), CXCL8 (gene 3576)
As to the kind of experiment: BSK_SAg_IL8: BioMAP Diversity Plus: SAg Assay for Interleukin-8 (IL8) Biomarker Activity (AID 2283094). The conditions noted are these: primary human HUVEC with PBMC; actives raise or lower the signal. In a few lines: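 HUVEC/PBMC co-culture, 24 h post-dose; IL-8 by ELISA. Gain or loss of signal fitted bidirectionally vs DMSO baseline.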

Experiment [5] is described as follows: BSK_SAg_Proliferation: Cell Proliferation Assessment in the BioMAP Diversity Plus: SAg Assay (AID 2283095).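 Note: relative cell number as total protein by SRB absorbance in sub-confluent culture.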 The conditions noted are these: primary human HUVEC with PBMC. In a few lines: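 HUVEC/PBMC co-culture, 96-well. TCA-fixed (10%), 0.1% SRB stain, A560 at 96 h. Protein content used as viability readout; bidirectional fitting vs DMSO control.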
Experiment [6] in a line: BSK_SAg_SRB: Viability Assessment in the BioMAP Diversity Plus: SAg Assay (AID 2283096).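 Note: cells read one day after compound addition; hits may be either gain or loss of signal compared with DMSO.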 The conditions noted are these: primary human HUVEC with PBMC. In a few lines: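 SRB absorbance at 560 nm served as the viability read-out. Cells (HUVEC plus peripheral blood mononuclear cells) were TCA-fixed and stained 24 h post-dosing; activity fitted in both directions against DMSO controls.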

Experiment [7] addresses human Beta-secretase (BACE), BACE1 (gene 23621) (UniProt P56817). As to the kind of experiment: NVS_ENZ_hBACE: NovaScreen (NVS) Enzymatic Assay for human Beta-secretase (BACE) (AID 2283140; active = hit-call score of the fitted dose curve at least 0.9, where 1 is the maximum;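 note: hits are inhibitors that reduce fluorescent substrate signal versus DMSO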). In a few lines:
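SF9-expressed enzyme, cell-free; fluorescent substrate readout after 1 h. Screened at 25 uM single concentration, duplicate; hits retested in concentration series. Activity relative to DMSO baseline, loss-of-signal.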

The target of experiment [8] is human AKT serine/threonine Kinase 1 (AKT1), AKT1 (gene 207) (UniProt P31749). As to the kind of experiment: NVS_ENZ_hAKT1: NovaScreen (NVS) Enzymatic Assay for human AKT serine/threonine Kinase 1 (AKT1) (AID 2283138; active = hit-call score of the fitted dose curve at least 0.9, where 1 is the maximum). In a few lines:
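Fluorescence and mobility-shift readout of kinase activity, taken 1 h post-dosing in a cell-free format with recombinant protein. Primary screen at 25 uM in duplicate; hits (e.g. 30% inhibition) retested in concentration series topping at 50 uM.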

Experiment [9] concerns the target human Caspase 5 (CASP5), CASP5 (gene 838) (UniProt P51878). As to the kind of experiment: NVS_ENZ_hCASP5: NovaScreen (NVS) Enzymatic Assay for human Caspase 5 (CASP5) (AID 2283137; active = hit-call score of the fitted dose curve at least 0.9, where 1 is the maximum). In a few lines:
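Fluorescent substrate readout of CASP5 activity (loss-of-signal), measured 2 h post-dose. Protein expressed in E. coli. Primary screen duplicate at 25 uM; actives meeting threshold (e.g., 30% inhibition) rerun singleton, max 50 uM.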

In experiment [10] the target is Cytochrome P450 3A4 (Homo sapiens) (UniProt P08684). As to the kind of experiment: NVS_ADME_hCYP3A4: NovaScreen (NVS) CYP450-related Enzyme Activity (ADME) Assay for human CYP3A4 (AID 2283110; active = hit-call score of the fitted dose curve at least 0.9, where 1 is the maximum). In a few lines:
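Compounds screened in duplicate at 10 uM, with follow-up concentration-response for actives, against insect-cell-expressed recombinant enzyme. Activity read by fluorescence 0.33 h after dosing; loss of signal versus acetonitrile control indicates inhibition.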

In experiment [11] the target is human Acid Phosphatase 1 (ACP1), ACP1 (gene 52) (UniProt P24666). As to the kind of experiment: NVS_ENZ_hACP1: NovaScreen (NVS) Enzymatic Assay for human Acid Phosphatase 1 (ACP1) (AID 2283136; active = hit-call score of the fitted dose curve at least 0.9, where 1 is the maximum). In a few lines:
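Cell-free fluorescence read-out of phosphatase activity, substrate and product separated by mobility shift, taken 1.5 h after compound addition; protein produced in Sf9. Single 25 uM duplicate screen, followed by concentration series for actives, scored as signal loss relative to DMSO.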

Experiment [12] concerns the target human CYP1A2, CYP1A2 (gene 1544) (UniProt P05177). As to the kind of experiment: NVS_ADME_hCYP1A2: NovaScreen (NVS) CYP450-related Enzyme Activity (ADME) Assay for human CYP1A2 (AID 2283102; active = hit-call score of the fitted dose curve at least 0.9, where 1 is the maximum). In a few lines: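 Recombinant human CYP1A2 from insect cells, cell-free, fluorogenic substrate; read 0.5 h after dosing with loss of fluorescence signal indicating inhibition. Primary screen in duplicate at 10 uM, acetonitrile as negative control.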

Experiment [13] addresses Caspase-3 (Homo sapiens) (UniProt P42574). As to the kind of experiment: NVS_ENZ_hCASP3: NovaScreen (NVS) Enzymatic Assay for human Caspase 3 (CASP3) (AID 2283139; active = hit-call score of the fitted dose curve at least 0.9, where 1 is the maximum). In a few lines:
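Single-concentration screening at 25 uM in duplicate, with concentration-response follow-up to a 50 uM maximum for chemicals passing the threshold. Caspase-3 (human, E. coli-expressed) activity was read as substrate fluorescence after 1 h, with loss of signal relative to DMSO.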

For experiment [14], the target named is Cytochrome P450 2C19 (Homo sapiens) (UniProt P33261). As to the kind of experiment: NVS_ADME_hCYP2C19: NovaScreen (NVS) CYP450-related Enzyme Activity (ADME) Assay for human CYP2C19 (AID 2283113; active = hit-call score of the fitted dose curve at least 0.9, where 1 is the maximum;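 for AC50: potency for inhibition seen as loss of fluorescent signal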). In a few lines:
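Cell-free recombinant human CYP2C19 from insect cells, fluorescent substrate; activity read by fluorescence intensity 1 h after dosing. Primary screen in duplicate at 10 uM; actives retested in concentration series. Signal loss versus acetonitrile negative control.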

Experiment [15] addresses human CYP2C9, CYP2C9 (gene 1559) (UniProt P11712). As to the kind of experiment: NVS_ADME_hCYP2C9: NovaScreen (NVS) CYP450-related Enzyme Activity (ADME) Assay for human CYP2C9 (AID 2283108; active = hit-call score of the fitted dose curve at least 0.9, where 1 is the maximum). In a few lines:
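Fluorescence readout of CYP2C9 activity (SF9-expressed human enzyme) at 0.75 h. The primary screen used 10 uM in duplicate, with concentration-response follow-up for actives; acetonitrile was the negative control.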

Chain of human AKT serine/threonine Kinase 1 (AKT1), AKT1 (gene 207) (P31749 whole entry, looked up): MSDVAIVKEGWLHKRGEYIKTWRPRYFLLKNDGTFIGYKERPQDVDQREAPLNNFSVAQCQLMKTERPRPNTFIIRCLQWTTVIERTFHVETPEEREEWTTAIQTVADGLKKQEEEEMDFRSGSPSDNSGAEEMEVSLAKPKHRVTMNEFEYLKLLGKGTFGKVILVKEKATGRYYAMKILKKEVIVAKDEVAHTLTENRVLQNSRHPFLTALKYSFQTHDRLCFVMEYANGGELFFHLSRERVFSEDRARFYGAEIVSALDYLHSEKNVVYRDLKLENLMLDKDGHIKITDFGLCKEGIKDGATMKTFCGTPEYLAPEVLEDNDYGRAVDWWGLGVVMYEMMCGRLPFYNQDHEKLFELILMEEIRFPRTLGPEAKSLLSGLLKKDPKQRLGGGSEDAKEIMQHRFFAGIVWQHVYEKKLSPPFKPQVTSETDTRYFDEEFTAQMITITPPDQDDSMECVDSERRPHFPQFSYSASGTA
Chain of human Acid Phosphatase 1 (ACP1), ACP1 (gene 52) (P24666 whole entry, looked up): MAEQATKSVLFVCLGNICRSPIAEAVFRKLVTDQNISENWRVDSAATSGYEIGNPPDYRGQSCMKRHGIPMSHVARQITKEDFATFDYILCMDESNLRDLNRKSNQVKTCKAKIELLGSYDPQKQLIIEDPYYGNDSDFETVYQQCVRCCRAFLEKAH
Chain of E-selectin (Homo sapiens) (P16581 whole entry, looked up): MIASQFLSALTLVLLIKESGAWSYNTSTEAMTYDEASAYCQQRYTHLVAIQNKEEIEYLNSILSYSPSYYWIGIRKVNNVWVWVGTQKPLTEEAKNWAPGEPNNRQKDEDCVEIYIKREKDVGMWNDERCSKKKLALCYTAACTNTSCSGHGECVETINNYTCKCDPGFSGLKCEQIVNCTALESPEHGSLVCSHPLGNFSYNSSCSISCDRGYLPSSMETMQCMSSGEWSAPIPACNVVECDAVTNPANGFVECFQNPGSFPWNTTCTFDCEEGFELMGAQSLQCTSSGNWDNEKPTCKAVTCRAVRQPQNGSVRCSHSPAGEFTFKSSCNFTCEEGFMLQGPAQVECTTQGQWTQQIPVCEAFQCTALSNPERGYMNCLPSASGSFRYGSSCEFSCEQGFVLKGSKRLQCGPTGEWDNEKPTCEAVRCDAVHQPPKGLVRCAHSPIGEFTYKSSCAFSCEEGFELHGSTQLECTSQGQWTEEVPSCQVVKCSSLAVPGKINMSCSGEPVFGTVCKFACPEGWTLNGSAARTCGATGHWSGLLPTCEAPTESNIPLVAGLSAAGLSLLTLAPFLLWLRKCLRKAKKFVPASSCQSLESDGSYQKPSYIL
Chain of human Beta-secretase (BACE), BACE1 (gene 23621) (P56817 whole entry, looked up): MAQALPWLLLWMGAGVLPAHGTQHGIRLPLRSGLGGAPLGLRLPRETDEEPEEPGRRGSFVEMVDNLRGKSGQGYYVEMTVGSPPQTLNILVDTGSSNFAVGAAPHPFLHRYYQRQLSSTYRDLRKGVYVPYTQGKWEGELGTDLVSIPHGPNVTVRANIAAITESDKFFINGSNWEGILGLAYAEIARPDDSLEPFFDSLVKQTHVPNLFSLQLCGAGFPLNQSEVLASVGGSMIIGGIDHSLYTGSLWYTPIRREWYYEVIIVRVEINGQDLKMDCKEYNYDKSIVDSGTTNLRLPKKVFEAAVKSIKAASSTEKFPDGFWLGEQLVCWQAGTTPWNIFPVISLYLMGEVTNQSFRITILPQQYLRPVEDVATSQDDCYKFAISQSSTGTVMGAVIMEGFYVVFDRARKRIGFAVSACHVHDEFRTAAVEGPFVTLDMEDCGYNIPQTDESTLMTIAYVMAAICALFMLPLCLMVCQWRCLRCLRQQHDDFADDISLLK
Chain of human Caspase 5 (CASP5), CASP5 (gene 838) (P51878 whole entry, looked up): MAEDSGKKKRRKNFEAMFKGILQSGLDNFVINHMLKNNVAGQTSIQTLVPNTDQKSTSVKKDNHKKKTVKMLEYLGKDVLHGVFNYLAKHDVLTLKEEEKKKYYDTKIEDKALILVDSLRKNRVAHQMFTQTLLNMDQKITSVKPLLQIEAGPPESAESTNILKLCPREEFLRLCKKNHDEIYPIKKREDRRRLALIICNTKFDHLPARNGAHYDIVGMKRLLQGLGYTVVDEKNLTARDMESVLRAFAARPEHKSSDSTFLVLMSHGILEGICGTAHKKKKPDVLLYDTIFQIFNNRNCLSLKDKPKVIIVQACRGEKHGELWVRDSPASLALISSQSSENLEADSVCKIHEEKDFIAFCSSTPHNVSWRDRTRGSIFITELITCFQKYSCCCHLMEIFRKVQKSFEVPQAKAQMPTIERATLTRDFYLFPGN
Chain of Cytochrome P450 3A4 (Homo sapiens) (P08684 whole entry, looked up): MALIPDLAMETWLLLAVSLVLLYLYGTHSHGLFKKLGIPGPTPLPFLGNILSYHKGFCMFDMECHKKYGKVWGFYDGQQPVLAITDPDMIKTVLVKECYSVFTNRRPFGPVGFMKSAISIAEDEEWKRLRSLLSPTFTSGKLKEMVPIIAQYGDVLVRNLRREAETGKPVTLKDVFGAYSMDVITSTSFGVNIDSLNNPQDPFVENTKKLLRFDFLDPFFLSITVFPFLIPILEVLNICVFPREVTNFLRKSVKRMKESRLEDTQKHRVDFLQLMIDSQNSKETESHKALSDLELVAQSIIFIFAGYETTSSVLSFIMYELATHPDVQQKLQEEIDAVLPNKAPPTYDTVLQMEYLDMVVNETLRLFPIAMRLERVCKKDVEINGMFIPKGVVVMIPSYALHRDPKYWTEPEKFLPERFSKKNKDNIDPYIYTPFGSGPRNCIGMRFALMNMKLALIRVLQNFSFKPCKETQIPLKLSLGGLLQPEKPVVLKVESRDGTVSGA
Chain of Caspase-3 (Homo sapiens) (P42574 whole entry, looked up): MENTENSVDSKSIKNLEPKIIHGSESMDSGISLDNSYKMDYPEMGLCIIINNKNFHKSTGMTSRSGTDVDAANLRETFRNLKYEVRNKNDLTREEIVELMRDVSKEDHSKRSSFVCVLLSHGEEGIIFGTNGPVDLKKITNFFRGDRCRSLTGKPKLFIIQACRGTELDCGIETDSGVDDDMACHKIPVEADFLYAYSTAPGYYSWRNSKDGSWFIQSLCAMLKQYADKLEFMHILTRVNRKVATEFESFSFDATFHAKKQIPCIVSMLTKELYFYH
Chain of human CYP2C9, CYP2C9 (gene 1559) (P11712 whole entry, looked up): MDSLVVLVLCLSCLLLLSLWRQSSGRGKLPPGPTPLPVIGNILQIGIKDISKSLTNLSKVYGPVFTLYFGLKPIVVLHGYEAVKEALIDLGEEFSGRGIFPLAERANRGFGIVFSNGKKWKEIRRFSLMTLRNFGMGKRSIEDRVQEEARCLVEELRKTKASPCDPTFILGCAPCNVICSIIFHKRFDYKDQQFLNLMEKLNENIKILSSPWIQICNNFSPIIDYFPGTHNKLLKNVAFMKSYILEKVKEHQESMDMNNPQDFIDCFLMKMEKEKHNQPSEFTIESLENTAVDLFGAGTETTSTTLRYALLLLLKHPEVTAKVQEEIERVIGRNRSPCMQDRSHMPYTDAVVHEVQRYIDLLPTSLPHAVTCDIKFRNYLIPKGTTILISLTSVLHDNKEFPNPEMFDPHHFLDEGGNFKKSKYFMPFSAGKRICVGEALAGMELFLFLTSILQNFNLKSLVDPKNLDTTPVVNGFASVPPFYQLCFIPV
Chain of human CYP1A2, CYP1A2 (gene 1544) (P05177 whole entry, looked up): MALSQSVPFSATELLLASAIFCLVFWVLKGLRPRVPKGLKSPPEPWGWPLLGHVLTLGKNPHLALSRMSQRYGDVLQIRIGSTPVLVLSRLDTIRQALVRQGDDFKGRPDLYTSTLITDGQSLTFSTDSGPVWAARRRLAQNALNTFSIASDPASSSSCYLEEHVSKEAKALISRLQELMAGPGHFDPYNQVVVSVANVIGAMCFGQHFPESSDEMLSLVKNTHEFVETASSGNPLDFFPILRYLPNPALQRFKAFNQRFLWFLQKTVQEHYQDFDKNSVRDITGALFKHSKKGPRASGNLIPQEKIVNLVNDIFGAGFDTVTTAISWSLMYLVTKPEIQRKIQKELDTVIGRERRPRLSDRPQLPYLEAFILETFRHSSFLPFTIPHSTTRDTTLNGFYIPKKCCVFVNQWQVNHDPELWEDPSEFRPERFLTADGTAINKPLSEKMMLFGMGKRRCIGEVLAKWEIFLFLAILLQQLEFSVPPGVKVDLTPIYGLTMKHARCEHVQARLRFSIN

With `Nc1ccccc1N`, the outcome in experiment [1], in experiment [2], in [3], in experiment [4], in experiment [5] and in experiment [6] was inactive. In addition, in experiment [7], the outcome was inactive.

Turning to `CCCCCCCCCCCC(=O)OC`, the result in [1], in experiment [2], in [4], in experiment [5], in [6] and in experiment [8] was inactive. Also, in [3], the AC50 is 20 µM (active).

`COc1cc(-c2nc(NC(=O)c3cc4cc(C)cc(C)c4n3CC(=O)O)sc2CCC2CCCCC2)c(OC)cc1Cl`: the AC50 in experiment [1] is 5.48 µM (active); in [2] it was 4.63 µM (active); in experiment [3], 16.9 µM (active); in experiment [4], 16.9 µM (active); in experiment [5], 3.49 µM (active); in experiment [6], 3.85 µM (active). The AC50 in [9] is 0.91 µM (active).

`CCCCCCCCCCCCCCCC`: the outcome in experiment [1], in experiment [2], in [3], in experiment [4], in experiment [5] and in [6] was inactive. In [8], the compound was called inactive.

As to `NCCO`, the result in experiment [1], in experiment [2], in experiment [3], in experiment [4], in [5] and in experiment [6] was inactive. Further, the result in [10], in experiment [11] and in [8] was inactive.

For `CC1(C)CC(N=C=O)CC(C)(CN=C=O)C1` (centres undefined), the result in [1], in experiment [2], in experiment [3], in [4], in [5] and in experiment [6] was inactive. The compound was classed as inactive in [12] and in experiment [9].

In the case of `CNC(=O)[C@H]1O[C@@H](n2cnc3c(NCc4cc(Cl)ccc4OCc4cc(C)no4)ncnc32)[C@H](O)[C@@H]1N`, the result in experiment [1], in experiment [2], in [3], in experiment [4], in [5] and in experiment [6] was inactive. Besides, the compound was classed as inactive in experiment [8].

For the compound `CCCCc1ccc2c(n1)[C@@H](c1ccc(OC)cc1C[C@H](C)C(=O)O)[C@H](C(=O)O)[C@H]2c1ccc2c(c1)OCO2`, the result in experiment [1], in experiment [2], in experiment [3], in experiment [4], in experiment [5] and in [6] was inactive. In experiment [7], the half-maximal activity concentration (AC50) is 9.68 µM (active).

As for `Cc1ccc2ncccc2c1`, the result in experiment [1], in experiment [2], in experiment [3], in experiment [4], in experiment [5] and in experiment [6] was inactive. The outcome in [11], in experiment [9] and in experiment [7] was inactive.

Consider `FC(F)(F)C(F)(F)C(F)(F)C(F)(F)C(F)(F)C(F)(F)CCI`, for which the result in [1], in experiment [2], in experiment [3], in [4], in experiment [5] and in experiment [6] was inactive. The call in experiment [11] was inactive.

Regarding `COc1cc(S(=O)(=O)O)c(C)cc1N=Nc1c(O)ccc2cc(S(=O)(=O)O)ccc12`, the result in experiment [1], in experiment [2], in [3], in [4], in experiment [5] and in experiment [6] was inactive. Moreover, the figures for the AC50 in [9] and in [13] were 19.9 µM (active) and 15.3 µM (active), respectively.

On to `CCc1c(C(=O)NN2CCCCC2)nn(-c2ccc(Cl)cc2Cl)c1-c1ccc(Br)cc1`, for which the half-maximal activity concentration (AC50) in experiment [1] is 12.3 µM (active); in experiment [2] it was 9.99 µM (active); in experiment [3] it was 11.8 µM (active); in [4], 7.03 µM (active); in experiment [5], 7.06 µM (active); in experiment [6], 8.32 µM (active). Also, the result in experiment [10], in [14] and in [9] was inactive.

In the case of `CN1CCN(Cc2cc(-c3ccc4[nH]c(=O)oc4c3)co2)[C@@H](c2ccc(F)cc2)C1`, the AC50 in [1] is 11.2 µM (active); in [3] it was 28.1 µM (active); in experiment [4], 9.71 µM (active); in experiment [5] it was 30.7 µM (active). Also, the outcome in experiment [2], in experiment [6] and in [14] was inactive.

As for `O=C(OCCCCCOC(=O)c1ccccc1)c1ccccc1`, the result in experiment [1], in experiment [2], in experiment [3], in experiment [4], in [5] and in experiment [6] was inactive. Moreover, the outcome in [8] was inactive.

As to `CCCCOC(=O)CCCCCCCCC(=O)OCCCC`, the outcome in experiment [1], in experiment [2], in experiment [3], in experiment [4], in experiment [5] and in experiment [6] was inactive. The half-maximal activity concentration (AC50) in experiment [7] is 2.12 µM (active).

As for `Cc1oc(-c2ccccc2)nc1CCOc1cccc2c1ccn2CCC(=O)O`, the outcome in experiment [1], in experiment [2], in experiment [3], in experiment [4], in [5] and in [6] was inactive. The AC50 in experiment [7] is 9.92 µM (active).

With `CCCCCCCCCCCCCCCCCC(=O)O`, the outcome in experiment [1], in experiment [2], in experiment [4] and in experiment [6] was inactive. In addition, the AC50 was 26.7 µM (active) in experiment [3], 24.1 µM (active) in experiment [5] and 0.719 µM (active) in experiment [9].

In the case of `Cc1cccc([N+](=O)[O-])c1C`, the outcome in experiment [1], in [2], in experiment [3], in experiment [4], in experiment [5] and in [6] was inactive. Also, the AC50 in experiment [14] was 18.6 µM (active).

In the case of `Nc1nc(N)c2nc(CNc3ccc(C(=O)N[C@@H](CCC(=O)O)C(=O)O)cc3)cnc2n1`, the outcome in [1], in experiment [2], in experiment [3], in experiment [4] and in [6] was inactive. The AC50 in [5] was 3.22 µM (active); in experiment [15] it was 12.3 µM (active).

On to `CCCc1cc(=O)[nH]c(=S)[nH]1`, for which the result in experiment [1], in experiment [2], in [3], in [4], in experiment [5] and in experiment [6] was inactive. Also, the result in experiment [11] and in experiment [13] was inactive.

The values above are taken from PubChem BioAssay (EPA / NIEHS).
